Laboratory results from PubChem BioAssay (NCI).
About 79,000 compounds went through this panel and 15% of them were active in at least one assay; those are over-represented in the sample as a whole. Activity calls are given as the source filed them. No stated cut-off is given here; in the data, active means growth inhibition above about 70%; inactive means the rest.

Experiments:
[1] = NCI Yeast Anticancer Drug Screen. Data for the rad52 strain (AID 147);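 further: 0% = growth of vehicle-treated control cultures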; conditions: S. cerevisiae rad52 mutant growth inhibition, stronger effect = higher value
How it was run: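 Inhibition of yeast growth, referenced to vehicle controls, was the measured output for a strain with defective DNA damage repair.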

[2] = NCI Yeast Anticancer Drug Screen. Data for the wt1 strain (AID 149);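 further: 0% = growth of vehicle-treated wt1 cultures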; conditions: S. cerevisiae wt1 strain (SPY 50644) growth inhibition, stronger effect = higher value
How it was run: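 Measured: growth of wt1 yeast under compound versus vehicle treatment, reported as inhibition.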

[3] = NCI Yeast Anticancer Drug Screen. Data for the rad50EPP+ strain (AID 151);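 further: 0% = growth of vehicle-treated control cultures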; conditions: S. cerevisiae rad50 mutant strain, stronger effect = higher value
How it was run: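 Genetically defined yeast (rad50EPP+, DNA damage repair alteration) is grown with compound, and inhibition of growth is expressed relative to vehicle-treated controls.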

[4] = NCI Yeast Anticancer Drug Screen. Data for the mgt1 strain (AID 153); conditions: S. cerevisiae mgt1 mutant growth inhibition, stronger effect = higher value
How it was run: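 In the mgt1 strain, test compounds were added and growth inhibition was determined relative to vehicle-treated controls.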

[5] = NCI Yeast Anticancer Drug Screen. Data for the rad50 strain (AID 155);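 further: 0% = growth of vehicle-only cultures of the same strain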; conditions: S. cerevisiae rad50 strain growth inhibition, stronger effect = higher value
How it was run: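 Growth of the mutant yeast was measured after compound exposure and referenced to vehicle-treated cultures.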

[6] = NCI Yeast Anticancer Drug Screen. Data for the mec2-1 strain (AID 157); conditions: S. cerevisiae mec2-1 strain, stronger effect = higher value
How it was run: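 Each compound was tested on mec2-1 yeast, a strain altered in DNA damage repair or cell cycle control. Growth inhibition is reported relative to vehicle.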

[7] = NCI Yeast Anticancer Drug Screen. Data for the rad14 strain (AID 159);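 further: 0% = growth of vehicle-treated control cultures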; conditions: S. cerevisiae rad14 strain growth inhibition, stronger effect = higher value
How it was run: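 Here, inhibition of yeast growth was measured after compound exposure, using a strain with a genetic defect in DNA damage repair and vehicle-treated cultures as the reference.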

[8] = NCI Yeast Anticancer Drug Screen. Data for the sgs1 mgt1 strain (AID 161);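 further: 0% = growth of cultures given vehicle only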; conditions: S. cerevisiae sgs1 mgt1 strain, stronger effect = higher value
How it was run: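 Test agents were incubated with a DNA-repair-mutant yeast strain. Growth was then read and compared against vehicle-treated controls.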

[9] = NCI Yeast Anticancer Drug Screen. Data for the CLN2oe strain (AID 163);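 further: 0% = growth of vehicle-only control cultures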; conditions: S. cerevisiae CLN2oe strain, stronger effect = higher value
How it was run: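 First, the altered yeast strain was treated with each compound; second, its growth was measured; finally, inhibition was derived by comparison with vehicle controls.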

[10] = NCI Yeast Anticancer Drug Screen. Data for the cln2 rad14 strain (AID 165);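 further: 0% = growth equal to vehicle treated cultures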; conditions: S. cerevisiae cln2 rad14 strain, stronger effect = higher value
How it was run: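 Test compounds were added to cln2 rad14 yeast cultures; inhibition of growth was then determined by comparison with vehicle treatment.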

[11] = NCI Yeast Anticancer Drug Screen. Data for the bub3 strain (AID 167); conditions: S. cerevisiae bub3 mutant strain, stronger effect = higher value
How it was run: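 Whole-cell yeast assay. The mutant strain was incubated with compounds, and growth inhibition was determined by comparison with vehicle-treated cells.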

[12] = NCI Yeast Anticancer Drug Screen. Data for the wt2 strain (AID 169);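 further: 0% = growth of vehicle-treated yeast cultures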; conditions: S. cerevisiae wt2 strain growth inhibition, stronger effect = higher value
How it was run: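 The panel's yeast strains carry defined changes in DNA repair or cell cycle genes. Each strain is grown with compound, and growth loss is scored relative to vehicle.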

[13] = NCI Yeast Anticancer Drug Screen. Data for the sgs1 strain (AID 173);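 further: 0% = growth of vehicle-only control cultures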; conditions: S. cerevisiae sgs1 mutant, stronger effect = higher value
How it was run: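 Vehicle-treated cultures served as reference for growth inhibition of a yeast strain altered in DNA damage repair or cell cycle control after compound exposure.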

[14] = NCI Yeast Anticancer Drug Screen. Data for the mlh1 rad18 strain (AID 175); conditions: S. cerevisiae mlh1 rad18 strain growth inhibition, stronger effect = higher value
How it was run: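 Inhibition values reflect reduced growth of mutant yeast versus vehicle-treated controls following compound exposure; the mutations affect DNA damage repair.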

[15] = NCI Yeast Anticancer Drug Screen. Data for the rad18 strain (AID 177); conditions: S. cerevisiae rad18 mutant growth inhibition, stronger effect = higher value
How it was run: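 Steps: expose repair-mutant yeast to compound; measure growth; express as inhibition relative to vehicle control.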

[16] = at 5.0 µM (retest, dose inferred, filed as 0.5)
[17] = at 50.0 µM (retest, dose inferred, filed as 5.0)

Measured: growth inhibition

OC1(c2ccccc2)CCCc2ccc(Cl)cc21 (stereo unspecified)
active: [1]; at 100.0 µM 99% | [2]; at 100.0 µM 98% | [3]; at 100.0 µM 74% | [4]; at 100.0 µM 99% | [5]; at 100.0 µM 99% | [6]; at 100.0 µM 99% | [7]; at 100.0 µM 99% | [9]; at 100.0 µM 99% | [11]; at 100.0 µM 98% | [12]; at 100.0 µM 99% | [13]; at 100.0 µM 99% | [15]; at 100.0 µM 99%
inactive: [1]; at 1.2 µM 1% | [1]; at 3.7 µM 2% | [1]; at 11.0 µM 0% | [1]; at 33.0 µM 42% | [2]; at 1.2 µM -1% | [2]; at 3.7 µM -2% | [2]; at 11.0 µM -8% | [2]; at 33.0 µM -4% | [3]; at 1.2 µM 3% | [3]; at 3.7 µM 7% | [3]; at 11.0 µM 13% | [3]; at 33.0 µM 20% | [4]; at 1.2 µM -10% | [4]; at 3.7 µM -15% | [4]; at 11.0 µM -2% | [4]; at 33.0 µM 5% | [5]; at 1.2 µM -3% | [5]; at 3.7 µM 1% | [5]; [16] 10% | [5]; at 11.0 µM -2% | [5]; at 33.0 µM 50% | [5]; [17] 28% | [5]; at 50.0 µM 57.2% | [6]; at 1.2 µM 2% | [6]; at 3.7 µM 5% | [6]; [16] 1% | [6]; at 11.0 µM 0% | [6]; at 33.0 µM 31% | [6]; [17] 11% | [6]; at 50.0 µM 50.2% | [7]; at 1.2 µM 1% | [7]; at 3.7 µM -1% | [7]; at 11.0 µM -1% | [7]; at 33.0 µM 17% | [8]; [16] -3% | [8]; [17] 4% | [8]; at 50.0 µM 56.2% | [9]; at 1.2 µM 1% | [9]; at 3.7 µM 0% | [9]; at 11.0 µM -17% | [9]; at 33.0 µM 20% | [10]; [16] 3% | [10]; [17] 13% | [10]; at 50.0 µM 11.1% | [11]; at 1.2 µM -2% | [11]; at 3.7 µM -10% | [11]; [16] -3% | [11]; at 11.0 µM -14% | [11]; at 33.0 µM -17% | [11]; [17] -13% | [11]; at 50.0 µM -16.4% | [12]; at 1.2 µM 0% | [12]; at 3.7 µM -2% | [12]; at 11.0 µM -7% | [12]; at 33.0 µM 7% | [13]; at 1.2 µM 0% | [13]; at 3.7 µM 0% | [13]; at 11.0 µM 0% | [13]; at 33.0 µM 33% | [14]; [16] 0% | [14]; [17] 39% | [14]; at 50.0 µM 53.8% | [15]; at 1.2 µM 0% | [15]; at 3.7 µM 4% | [15]; at 11.0 µM 3% | [15]; at 33.0 µM 40%

O=C(NO)Nc1cc(Cl)cc(Cl)c1
inactive: [1]; at 1.2 µM 7% | [1]; at 3.7 µM 39% | [2]; at 1.2 µM -3% | [2]; at 3.7 µM -3% | [3]; at 1.2 µM -4% | [3]; at 3.7 µM -4% | [3]; at 11.0 µM 19% | [4]; at 1.2 µM -3% | [4]; at 3.7 µM 16% | [5]; at 1.2 µM 7% | [5]; at 3.7 µM 50% | [5]; [16] 24% | [6]; at 1.2 µM -2% | [6]; at 3.7 µM 11% | [6]; [16] 0% | [7]; at 1.2 µM 8% | [7]; at 3.7 µM 20% | [8]; [16] 58% | [9]; at 1.2 µM 7% | [9]; at 3.7 µM 26% | [10]; [16] 21% | [11]; at 1.2 µM -2% | [11]; at 3.7 µM 10% | [11]; [16] -17% | [12]; at 1.2 µM -3% | [12]; at 3.7 µM 6% | [13]; at 1.2 µM -2% | [13]; at 3.7 µM 54% | [14]; [16] 64% | [15]; at 1.2 µM 3% | [15]; at 3.7 µM 34%
active: [1]; at 11.0 µM 99% | [1]; at 33.0 µM 99% | [1]; at 100.0 µM 97% | [2]; at 11.0 µM 80% | [2]; at 33.0 µM 99% | [2]; at 100.0 µM 98% | [3]; at 33.0 µM 88% | [3]; at 100.0 µM 86% | [4]; at 11.0 µM 100% | [4]; at 33.0 µM 99% | [4]; at 100.0 µM 98% | [5]; at 11.0 µM 99% | [5]; at 33.0 µM 99% | [5]; [17] 99% | [5]; at 50.0 µM 99.3% | [5]; at 100.0 µM 96% | [6]; at 11.0 µM 99% | [6]; at 33.0 µM 99% | [6]; [17] 99% | [6]; at 50.0 µM 99.2% | [6]; at 100.0 µM 98% | [7]; at 11.0 µM 99% | [7]; at 33.0 µM 98% | [7]; at 100.0 µM 98% | [8]; [17] 99% | [8]; at 50.0 µM 98.8% | [9]; at 11.0 µM 99% | [9]; at 33.0 µM 99% | [9]; at 100.0 µM 98% | [10]; [17] 99% | [10]; at 50.0 µM 99% | [11]; at 11.0 µM 99% | [11]; at 33.0 µM 99% | [11]; [17] 99% | [11]; at 50.0 µM 98.8% | [11]; at 100.0 µM 98% | [12]; at 11.0 µM 98% | [12]; at 33.0 µM 99% | [12]; at 100.0 µM 98% | [13]; at 11.0 µM 100% | [13]; at 33.0 µM 100% | [13]; at 100.0 µM 98% | [14]; [17] 99% | [14]; at 50.0 µM 99.3% | [15]; at 11.0 µM 99% | [15]; at 33.0 µM 99% | [15]; at 100.0 µM 98%
